{"source": "PubChem BioAssay AID588352", "about": "(The Scripps Research Institute Molecular Screening Center, 2011)", "note": "The whole screen tested about 360,000 compounds, of which about 620 (0.17%) were called active. Only a selection was taken, and actives are over-represented in it overall. Unmarked numbers belong to inactive results.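 Rule for the calls: active = inhibition above a per-campaign cutoff, the mean of all compounds plus 3 SD (cut at about 60% in these data); inactive = the rest.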"}
{"biological_target": "Nuclear receptor coactivator 3 (Homo sapiens) (UniProt Q9Y6Q9)", "sequence (Q9Y6Q9 whole entry, looked up, the tested form may be a part)": "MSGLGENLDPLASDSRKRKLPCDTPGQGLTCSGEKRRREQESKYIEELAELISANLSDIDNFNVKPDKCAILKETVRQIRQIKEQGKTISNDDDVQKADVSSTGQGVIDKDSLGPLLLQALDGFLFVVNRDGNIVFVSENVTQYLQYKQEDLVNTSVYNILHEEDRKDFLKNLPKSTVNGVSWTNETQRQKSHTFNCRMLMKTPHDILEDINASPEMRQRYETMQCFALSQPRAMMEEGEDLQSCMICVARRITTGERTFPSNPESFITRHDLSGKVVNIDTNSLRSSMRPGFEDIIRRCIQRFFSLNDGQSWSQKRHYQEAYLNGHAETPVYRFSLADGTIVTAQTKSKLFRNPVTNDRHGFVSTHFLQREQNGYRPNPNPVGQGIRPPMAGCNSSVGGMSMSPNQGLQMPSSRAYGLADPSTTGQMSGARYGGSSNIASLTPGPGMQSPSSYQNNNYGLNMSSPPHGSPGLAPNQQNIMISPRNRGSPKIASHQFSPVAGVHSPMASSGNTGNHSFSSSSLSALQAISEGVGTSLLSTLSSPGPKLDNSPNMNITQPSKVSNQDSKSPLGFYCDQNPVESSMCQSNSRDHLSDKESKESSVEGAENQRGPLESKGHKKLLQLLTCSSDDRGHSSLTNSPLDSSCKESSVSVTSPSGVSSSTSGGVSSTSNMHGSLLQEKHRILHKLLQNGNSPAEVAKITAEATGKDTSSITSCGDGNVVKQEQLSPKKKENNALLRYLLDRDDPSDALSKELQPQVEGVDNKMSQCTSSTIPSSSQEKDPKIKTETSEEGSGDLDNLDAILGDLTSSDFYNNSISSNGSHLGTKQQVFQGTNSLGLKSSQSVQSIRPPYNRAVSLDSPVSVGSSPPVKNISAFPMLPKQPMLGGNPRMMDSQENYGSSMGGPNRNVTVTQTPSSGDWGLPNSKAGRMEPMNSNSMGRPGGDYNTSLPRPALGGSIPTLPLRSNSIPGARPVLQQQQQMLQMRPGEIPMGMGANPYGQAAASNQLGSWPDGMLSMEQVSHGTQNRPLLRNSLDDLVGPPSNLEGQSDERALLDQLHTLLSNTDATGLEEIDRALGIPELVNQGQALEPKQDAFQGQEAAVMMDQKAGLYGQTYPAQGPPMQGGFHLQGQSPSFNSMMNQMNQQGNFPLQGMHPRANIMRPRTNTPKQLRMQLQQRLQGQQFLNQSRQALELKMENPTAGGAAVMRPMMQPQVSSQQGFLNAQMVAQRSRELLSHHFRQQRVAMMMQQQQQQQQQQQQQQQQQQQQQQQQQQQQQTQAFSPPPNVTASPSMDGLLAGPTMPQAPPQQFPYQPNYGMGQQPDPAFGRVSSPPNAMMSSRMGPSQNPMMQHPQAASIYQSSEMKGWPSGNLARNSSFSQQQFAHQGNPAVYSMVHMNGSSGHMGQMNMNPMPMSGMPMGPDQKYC", "assay": "SRC3 coactivator transcriptional activity inhibitors, primary screen, cell-based, luminescence (AID 588352);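 note: 0% = DMSO-treated cells and 100% = gossypol-treated cells at 36 µM; higher means less SRC3-driven luciferase light from the GAL4 reporter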", "details": "HEK293 GAL4-SRC3 luciferase reporter, at 3.6 µM, active compounds read high"}
{"smiles": "O=C(Cn1nc([N+](=O)[O-])nc1Br)NC1CCCCC1", "inhibition": "5.25%"}
{"smiles": "O=S(=O)(c1cccc(-c2cn3ccccc3n2)c1)N1CCCC1", "inhibition": "11.7%"}
{"smiles": "Cc1cc(C)c(C2C3=C(Nc4c2c(C)nn4-c2ccccn2)c2ccccc2C3=O)c(C)c1", "note": "(stereo unspecified)", "inhibition": "9.07%"}
{"smiles": "Clc1ccc(-c2nnc(-c3ccccc3)nc2N2CCSCC2)cc1", "inhibition": "5.59%"}
{"smiles": "O=C(Cc1ccc(S(=O)(=O)N2CCOCC2)s1)Nc1ccc(Br)c(C(F)(F)F)c1", "inhibition": "4.75%"}
{"smiles": "Cc1cc(C)n(C(=O)c2ccc(C)c(S(=O)(=O)N3CCOCC3)c2)n1", "inhibition": "12.7%"}
{"smiles": "O=C(CSc1nnc(-c2ccc([N+](=O)[O-])cc2)o1)Nc1ccccn1", "inhibition": "-82%"}
{"smiles": "COc1cccc(OC)c1C(=O)OCC(=O)/C(C#N)=C(\\C)N", "inhibition": "7.58%"}
{"smiles": "Nc1nc(SCC(=O)NNc2c(Cl)cc(Cl)cc2Cl)n[nH]1", "inhibition": "18%"}
{"smiles": "Cc1cc(NC(=O)CN2C(=O)NC(CC(C)C)C2=O)no1", "note": "(stereo unspecified)", "inhibition": "-3.85%"}
{"smiles": "CCCC(NCC(=O)Nc1ccccc1C(=O)NC1CC1)c1ccccc1", "note": "(stereo unspecified)", "inhibition": "4.81%"}
{"smiles": "CSc1cc(C)n(-c2ccccc2C)c(=S)c1C(C)=O", "inhibition": "-24.7%"}
{"smiles": "Cc1occc1-c1nnc(SCC(=O)NC2CCCCC2)o1", "inhibition": "15.9%"}
{"smiles": "O=C1NC(=Nc2ccc(Cl)cc2)SC1Cc1cccc(Cl)c1Cl", "note": "(stereo unspecified)", "inhibition": "11.5%"}
{"smiles": "COc1ccc(CNC(=O)CN2C(=O)c3ccccc3S2(=O)=O)cc1", "inhibition": "0.21%"}
{"smiles": "CNS(=O)(=O)c1ccc(N2CCCC2=O)c([N+](=O)[O-])c1", "inhibition": "0.16%"}
{"smiles": "CC(CO)N1CCS(=O)(=O)CC1", "note": "(stereo unspecified)", "inhibition": "19.6%"}
{"smiles": "CC1(C)NC(=O)N(CC(=O)Nc2cc(C(F)(F)F)cc(C(F)(F)F)c2)C1=O", "inhibition": "22.2%"}
{"smiles": "COc1ccc(C(=O)N2CCCCC2C(=O)Nc2ccc(-n3nc(C)cc3C)cc2)o1", "note": "(stereo unspecified)", "inhibition": "-17.3%"}
{"smiles": "CCOC(=O)c1csc(CCNC(=O)c2oc3c(Cl)cc(C)cc3c2C)n1", "inhibition": "-12.1%"}
{"smiles": "COc1cccc2c(C)c(C(=O)O)[nH]c12", "inhibition": "4.08%"}
{"smiles": "CSCCC(=O)N1CCCC(CNC(=O)c2ccccc2Cl)C1", "note": "(stereo unspecified)", "inhibition": "13.3%"}
{"smiles": "CCc1nc2ccc(C(=O)NC3CCN(Cc4ccccc4)CC3)cn2c1N(C)CCN1CCOCC1", "inhibition": "14.3%"}
{"smiles": "O=S(=O)(/C=C/c1ccccc1)N1CCNCC1", "inhibition": "18.6%"}
{"smiles": "Cc1cc(=O)oc2cc(OCC3CC(c4ccccc4Cl)=NO3)ccc12", "note": "(stereo unspecified)", "inhibition": "-29.1%"}
{"smiles": "O=C(N/N=C/c1cccc([N+](=O)[O-])c1)C1CC(=O)N(c2ccc(Br)cc2)C1", "note": "(stereo unspecified)", "inhibition": "-0.6%"}
{"smiles": "FC(F)(F)c1cccc(-c2nc(COc3ccc(Cl)cc3Cl)no2)c1", "inhibition": "12.2%"}
{"smiles": "Cc1ccc(C(c2sc3nc(C)nn3c2O)N2CCN(c3ccccc3)CC2)cc1", "note": "(stereo unspecified)", "inhibition": "-21.5%"}
{"smiles": "Cc1ccc(Cn2c(C)c3cnn(CC(=O)NCCN4CCOCC4)c(=O)c3c2C)cc1", "inhibition": "-3.71%"}
{"smiles": "COCCn1cnc2c1c(=O)n(CC(=O)NN)c(=O)n2Cc1ccccc1", "inhibition": "1.62%"}
{"smiles": "C=CC[C@@H](CC(=O)NCCO)C(=O)N[C@H](C)COC(=O)[C@@H](CC=C)CC(=O)OC(C)(C)C", "inhibition": "0.5%"}
{"smiles": "CN(CC(=O)Nc1ccc(C(N)=O)cc1)S(=O)(=O)c1ccc2c(c1)OCCO2", "inhibition": "-5.47%"}
{"smiles": "O=S(=O)(Nc1n[nH]c(C(F)(F)F)n1)c1ccccc1", "inhibition": "6.01%"}
{"smiles": "O=C(NCCCCCCCCCNC(=O)C(F)(F)F)C(F)(F)F", "inhibition": "-9.12%"}
{"smiles": "CCCCNC(=O)C1CCCNC1=O", "note": "(stereo unspecified)", "inhibition": "12.3%"}
{"smiles": "COC(=O)/C(=C1\\Oc2ccc(C(C)(C)C)cc2S1)C(F)(F)F", "inhibition": "5.95%"}
{"smiles": "COc1ccc(Nc2ncnc3ccc(Br)cc23)c(OC)c1", "inhibition": "82% (active)"}
{"smiles": "CCC(NC(=O)C1CCCC1)c1ccc(C)cc1", "note": "(stereo unspecified)", "inhibition": "-5.79%"}
{"smiles": "O=C(NCC1(N2CCCCC2)CCCCC1)c1ccc(NS(=O)(=O)c2ccc(F)cc2)cc1", "inhibition": "-2.32%"}
{"smiles": "Cc1cccc(-n2c(Cc3cc(=O)[nH]c(=O)[nH]3)nnc2SC(C)C)c1", "inhibition": "1.68%"}
{"smiles": "Brc1ccc2nc(-c3ccccc3)c(Cc3ccccc3)n2c1", "inhibition": "-38.3%"}
{"smiles": "CCOC(=O)CN(C)S(=O)(=O)c1ccc(-c2cc(C(=O)OC)sc2C(F)(F)F)cc1", "inhibition": "9.38%"}
{"smiles": "C=CCOC(=O)C1=C[C@@H](c2ccc3c(c2)OCO3)C[C@@H](OCCCCO)O1", "inhibition": "-13.9%"}
{"smiles": "Cc1cc(=O)oc2c(C(=O)c3ccccc3)c(OCC(N)=O)ccc12", "inhibition": "14.2%"}
{"smiles": "CN(C(=O)Nc1ccc(Cl)cc1)n1cnc2ccccc2c1=O", "inhibition": "-6.25%"}
{"smiles": "O=C(O)CCCn1cc(NC(=O)COc2cccc(Cl)c2)cn1", "inhibition": "19.3%"}
{"smiles": "Cn1sc(=O)c2cc(S(=O)(=O)NC3CC3)ccc21", "inhibition": "3.57%"}
{"smiles": "CCc1nnc(NC(=O)CCN(c2ccc(C)cc2)S(=O)(=O)c2ccccc2)s1", "inhibition": "3.02%"}
{"smiles": "COc1ccccc1NS(=O)(=O)c1ccc(C)c(C(=O)NNC(=O)c2csc(N3CCOCC3)n2)c1", "inhibition": "-18.4%"}
{"smiles": "CCc1nc2c(OCCOc3ccccc3)cccn2c1N(C)C(=O)c1cccs1", "inhibition": "-22.5%"}
{"smiles": "CCNC(=O)NC(=O)C(C)OC(=O)C1CCN(S(=O)(=O)c2ccccc2F)CC1", "note": "(stereo unspecified)", "inhibition": "18.3%"}
{"smiles": "COCCn1cnc2c1c(=O)n(Cc1ccc(Br)cc1)c(=O)n2Cc1ccccc1", "inhibition": "-1.52%"}
{"smiles": "O=C(NC(Nc1nc2ccc([N+](=O)[O-])cc2s1)(C(F)(F)F)C(F)(F)F)c1ccccc1", "inhibition": "76.7% (active)"}
{"smiles": "CC(=O)NN=C(C)c1ccc(NC(=O)C2CC2)cc1", "inhibition": "0.05%"}
{"smiles": "Cc1ccc(/C=N/NC(=O)C2=NNC(c3ccccc3)(c3ccccc3)C2)c(O)c1", "inhibition": "65% (active)"}
{"smiles": "O=C(NCc1ccco1)C1CCCN1S(=O)(=O)c1ccccc1C(F)(F)F", "note": "(stereo unspecified)", "inhibition": "8.79%"}
